39 compounds from the supplement of paper PMC9135407 can be followed below.

In this assay the test system is primary human hepatic stellate cells (donor 1). The assay is described as follows: scaled lipid accumulation score (0 = DMSO-like, 1 = nortriptyline-like); higher = stronger HSC inactivation (lipid re-accumulation), active = hit call of the paper. Conditions: 48 h. On the procedure: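 Primary lipid accumulation screen in primary human hepatic stellate cell myofibroblasts (donor 1, passage 8) in 384-well plates. 100 nL of library compound was pin-transferred into 30 µL medium in duplicate, and cells were treated for 48 h. The 'Scaled' score combines distance from plate baseline, toxicity and reproducibility penalties, and is normalised to nortriptyline (positive) and DMSO (negative) controls on each plate. A hit is defined as scaled >0.85 or among the top 3 wells per plate.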

The mark [1] stands for this setting: library stock concentration: 10 mM.
Where [2] appears, read: library stock concentration: 8.6 mM.
Setting [3] is: library stock concentration: 1 mM.
The mark [4] stands for this setting: library stock concentration: 3.33 mM.

“And” between values parts separate entries of the source, which are not always exact repeats. Equal entries are not always repeated. Structures can show the parent of a compound that is named as a salt. Screen size: about 5,800 compounds; about 620 (11%) showed activity. The full list was thinned out, with actives kept by preference. Unmarked numbers belong to inactive results.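 The calls were made as follows: active = score above a cut-off or among the top three wells of a plate; in these data no inactive exceeds 0.85.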 Bounds are passed on as bounds.

Take `Cc1c2ccncc2c(C)c2c1[nH]c1ccccc12` [Ellipticine]: the “scaled lipid accumulation score” value is 0.623. In addition, the “scaled lipid accumulation score” value under setting [1] was ≤ -0.07.

As to `CCC(N)C(O)c1ccc(O)c(O)c1` (configuration not stated) [Ethylnorepinephrine hydrochloride], the “scaled lipid accumulation score” value is ≤ 0 under setting [2] and ≤ -0.027 under setting [1]. Take `NCC(O)c1cc(O)c(O)cc1F` (configuration not stated) [6-Fluoronorepinephrine hydrochloride]: the “scaled lipid accumulation score” value under setting [1] was ≤ 0. As for `CCCCC/C=C\C/C=C\C/C=C\C/C=C\CCCC(=O)Nc1ccc(O)cc1C`, under setting [3], the “scaled lipid accumulation score” value was 0.064. In the case of `CCCCCCCC/C=C\CCCCCCCC(=O)N[C@H](C)CO`, under setting [3], the “scaled lipid accumulation score” value is 0.021. As for `COc1cc(C(O)CN)ccc1O` (configuration not stated), the “scaled lipid accumulation score” value under setting [1] was ≤ -0.055. For the compound `C=C(C)[C@@H]1CCC(C)=C[C@H]1c1c(O)cc(O)cc1CCCCC`, the “scaled lipid accumulation score” value under setting [3] was ≤ 0.

Consider `CCCCC/C=C\C/C=C\C/C=C\C/C=C\CCCC(=O)N[C@@H](C)C(=O)O` [N-Arachidonoyl-L-Alanine], for which the “scaled lipid accumulation score” value under setting [3] is 0.035.

As for `CCn1cnc2c(Nc3cccc(Cl)c3)nc(N[C@@H]3CCCC[C@@H]3N)nc21`, the “scaled lipid accumulation score” value is ≤ -0.016 (library stock concentration: 80 uM); ≤ -0.016 (library stock concentration: 400 uM); 0.503 (library stock concentration: 2 mM); 0.364 and 0.356 under setting [1]. In the case of `CN1CCC[C@@H]1Cc1c[nH]c2ccc(Nc3ncccc3[N+](=O)[O-])cc12`, under setting [1], the “scaled lipid accumulation score” value is ≤ 0. On the same count and under the same terms, the value for `CC[C@]1(O)CC[C@H]2[C@@H]3CCC4=CCCC[C@@H]4[C@H]3CC[C@@]21C` [Ethylestrenol] was ≤ 0. As for `CCN1C[C@]2(C)CC[C@H](O)[C@]34C1[C@@H](C[C@H]23)[C@@]1(O)C[C@H](OC)[C@H]2C[C@@H]4[C@@H]1[C@H]2O` [Karakoline], the “scaled lipid accumulation score” value was ≤ 0. Turning to `C=C(C)[C@H]1CN[C@H](C(=O)O)[C@H]1CC(=O)O` [(-)-(.alpha.)-Kainic Acid (hydrate)], under setting [3], the “scaled lipid accumulation score” value was ≤ 0.

For `C=C(C)[C@H]1CN[C@H](C(=O)O)[C@H]1CC(=O)O` [Kainic acid], the “scaled lipid accumulation score” value under setting [1] was ≤ -0.055 and 0.031 and ≤ -0.009.

With `CC[C@H]1CN2CCc3cc(OC)c(OC)cc3[C@@H]2C[C@@H]1C[C@H]1NCCc2cc(OC)c(OC)cc21.Cl.Cl` [Emetine dihydrochloride], the “scaled lipid accumulation score” value was 0.98 (active). On to `CC[C@H]1CN2CCc3cc(OC)c(OC)cc3C2C[C@@H]1CC1NCCc2cc(OC)c(OC)cc21.Cl.Cl` (some centres not stated) [Emetine], for which, under “library stock concentration: 3.6 mM”, the “scaled lipid accumulation score” value is 1.37 (active). As for `CC[C@H]1CN2CCc3cc(OC)c(OC)cc3[C@@H]2C[C@@H]1C[C@H]1NCCc2cc(OC)c(OC)cc21` [Emetine], the “scaled lipid accumulation score” value under setting [1] was 0.627. On to `CC[C@H]1CN2CCc3cc(OC)c(OC)cc3[C@@H]2C[C@@H]1C[C@H]1NCCc2cc(OC)c(OC)cc21` [Emetine dihydrochloride hydrate], for which the “scaled lipid accumulation score” value under setting [1] was 0.835. Turning to `COc1cc2c(cc1OC)C(C)NCC2` (configuration not stated), the “scaled lipid accumulation score” value was 0.537. On to `COc1cc2c(cc1OC)C1CC(=O)C(CC(C)C)CN1CC2` (configuration not stated) [Tetrabenazine], for which, under setting [1], the “scaled lipid accumulation score” value was ≤ 0 and ≤ -0.001. Turning to `CC(=O)[C@H]1CC[C@H]2[C@@H]3CC[C@H]4C[C@](C)(O)CC[C@]4(C)[C@H]3CC[C@]12C` [Ganaxolone], the “scaled lipid accumulation score” value under setting [1] was 0.134 and ≤ -0.001. As to `CCCCCCC(=O)O[C@H]1CC[C@H]2[C@@H]3C[C@@H](O)C4=CC(=O)CC[C@]4(C)[C@H]3CC[C@]12C` [6.beta.-Testosterone Enanthate], the “scaled lipid accumulation score” value under setting [3] was 0.05.

For `c1ccc(/N=N/c2ccccc2)cc1` [Azobenzene], the “scaled lipid accumulation score” value under setting [1] is ≤ 0. With `CC1=C2[C@H]3OC(=O)[C@@H](C)[C@@H]3CC[C@@]2(C)C=CC1=O` [alpha-Santonin], the “scaled lipid accumulation score” value was ≤ 0. Take `C[C@H]1CC[C@]2(NC1)O[C@H]1C[C@H]3[C@@H]4CC[C@H]5C[C@@H](O)CC[C@]5(C)[C@H]4CC[C@]3(C)[C@H]1[C@@H]2C` [Tomatidine]: the “scaled lipid accumulation score” value is 0.117. Same read-out and setting: under `C[C@H]1O[C@@H](O[C@H]2CC[C@]3(C=O)[C@H]4CC[C@]5(C)[C@@H](C6=CC(=O)OC6)CC[C@]5(O)[C@@H]4CC[C@]3(O)C2)C[C@H](O)[C@@H]1O` [Helveticoside] stands 0.504. With `C[C@]12CCC3C(CC[C@]4(O)C[C@@H](O)CC[C@]34C=O)[C@@]1(O)CCC2C1=CC(=O)OC1` (some centres not stated) [Strophanthidin], under setting [1], the “scaled lipid accumulation score” value was 1.12 (active).

Take `C[C@]12CC[C@H]3[C@@H](CC[C@]4(O)C[C@@H](O)CC[C@]34C=O)[C@@]1(O)CC[C@@H]2C1=CC(=O)OC1` [Strophanthidin]: the “scaled lipid accumulation score” value was 0.887 (active). Regarding `CCN1C[C@]2(COC(=O)c3ccccc3N3C(=O)C[C@H](C)C3=O)CC[C@H](OC)[C@@]34[C@@H]5C[C@H]6[C@H](OC)[C@@H]5[C@](O)(C[C@@H]6OC)[C@](O)([C@@H](OC)[C@H]23)[C@@H]14` [Methyllycaconitine citrate], the “scaled lipid accumulation score” value under setting [1] was ≤ -0.006. As for `CCC1(c2ccc(N)cc2)CCC(=O)NC1=O` (racemic) [Dl-aminoglutethimide], the “scaled lipid accumulation score” value under setting [2] is 0.005. On to `NC(CP(=O)(O)O)C(=O)O` (configuration not stated), for which the “scaled lipid accumulation score” value under setting [1] was 0.082.

In the case of `CCCCCCCCCCCCCCCCOCC(COP(=O)([O-])OCC[N+](C)(C)C)OC(C)=O` (stereo not drawn) [Enantio-PAF C16], the “scaled lipid accumulation score” value under setting [3] was 0.064. As to `C=CCc1ccc2c(c1)OCO2` [Safrole], under setting [1], the “scaled lipid accumulation score” value is 0.109. Regarding `O=C(Oc1ccc([N+](=O)[O-])cc1)N1CCC(C(O)(c2ccc3c(c2)OCO3)c2ccc3c(c2)OCO3)CC1`, the “scaled lipid accumulation score” value is ≤ 0 under setting [4] and ≤ -0.001 under setting [1].

For the compound `O=[N+]([O-])/C=C/c1ccc2c(c1)OCO2`, the “scaled lipid accumulation score” value under setting [1] was 0.967 (active). Consider `O=[N+]([O-])C=Cc1ccc2c(c1)OCO2`, for which the “scaled lipid accumulation score” value was 1.44 (active) under setting [4] and 0.901 (active) under setting [1]. Turning to `O=[N+]([O-])/C=C/c1ccc2c(c1)OCO2` [Syk Inhibitor III], the “scaled lipid accumulation score” value under setting [4] was 0.609. Consider `c1cc2c(cc1[C@H]1OC[C@H]3[C@@H]1CO[C@@H]3c1ccc3c(c1)OCO3)OCO2` [Sesamin], for which the “scaled lipid accumulation score” value is, setting by setting: under setting [4], ≤ 0; under setting [1], ≤ 0. On to `C=C1C/C(=C/C)C(=O)O[C@@H]2CCN3CC=C(COC(=O)[C@]1(C)O)[C@H]23` [Seneciphylline], for which the “scaled lipid accumulation score” value was ≤ 0.
